# From PubChem BioAssay AID463173 (ICCB-Longwood Screening Facility, Harvard Medical School, 2010)
# In all, about 52,000 compounds went through this assay and about 4,300 (8.3%) were called active. No stated cut-off is given here; in the data, active means survival mostly below about 52% (no sharp cut-off); inactive means mostly above about 56%. For the sample, actives were picked, then their nearest neighbours and some compounds at random.
# System: DeltatarO mutant
# Experiment: S. aureus survival, RN4220 and DeltatarO strains – OD600, teichoic acid synthesis inhibitors, primary screen (AID 463173)
# Conditions: S. aureus RN4220 wild type/DeltatarO growth, OD600, 18 h, active compounds read low, screened at 18.75 µg/mL (by protocol)
row,Compound,survival
1,Cc1ccc(Nc2c(-c3ccc(N4CCOCC4)cc3)nc3ncccn23)cc1C,88% (inactive)
2,COc1ccc(Nc2c3c(nc4ccccc24)CCC3)cc1Cl,59% (inactive)
3,CCC(C)NC(=O)Cn1c(=O)n(CCCC(=O)NCc2ccc(C)cc2)c(=O)c2ccccc21 (configuration not stated),94% (inactive)
4,Cc1cccc(Nc2nnc(-c3ccc(C)c(S(=O)(=O)N4CCCCC4)c3)c3ccccc23)c1,104% (inactive)
5,COc1ccc(NC(=O)c2cc(S(=O)(=O)N3CCCC(C)C3)cn2C)c(OC)c1 (configuration not stated),87% (inactive)
6,Cc1cn2c(=O)c(S(=O)(=O)NCc3ccc(F)cc3)c(C)nc2s1,88% (inactive)
7,CCOc1ccc(CNC(=O)c2ccc3oc(=O)n(Cc4ccccc4)c3c2)cc1,79% (inactive)
8,CCc1cccc(CC)c1NC(=O)c1c(C)oc2ccc(O)c(CN3CCCC3)c12,113% (inactive)
9,Cc1ccc(NC(=O)c2c(NC(=O)Cc3ccccc3)sc3c2CCC3)cc1,24% (active)
10,COc1ccc(-c2cc3nc(-c4ccc(Br)cc4)cc(C(F)(F)F)n3n2)cc1,51% (inactive)
11,Cc1ccc(NC(=O)Cn2c(=O)ccc3cc(S(=O)(=O)N4CCC(C)CC4)ccc32)cc1Cl,74% (inactive)
12,Fc1ccc(Nc2ncnc3c2nc2n3CCCC2)cc1,74% (inactive)
13,Cc1cc(C)cc(NC(=O)CCCn2c3ccccc3c(=O)c3ccccc32)c1,42% (active)
14,COc1ccc(Br)cc1C(=O)Nc1cccc2ccc(C)nc12,73% (inactive)
15,COc1ccccc1Nc1c2c(nc3ccc(NC(=O)c4cccc(OC)c4OC)cc13)CCCC2,46% (active)
16,CC(=O)Nc1ccc(C)cc1-c1nc2ccccc2n(CC(=O)c2ccc(Cl)cc2)c1=O,82% (inactive)
17,CCN(CC)CCCNc1cc(-c2ccccc2)nc(C)n1,65% (inactive)
18,CC(=O)Nc1ccc(NS(=O)(=O)c2c(C(=O)N3CCC(C)CC3)c(C)n(C)c2C)cc1,20% (active)
19,COc1ccccc1-c1cc2nc(C)c(CCC(=O)Nc3ccc(Br)c(C)c3)c(C)n2n1,67% (inactive)

row,Compound,survival
1,CCN(CC)c1cc(C)c2cc(NC(=O)c3cc(OC)cc(OC)c3)ccc2n1,59% (inactive)
2,COc1ccc(Cn2c(SCC(=O)N3CCN(c4ccc(F)cc4)CC3)nc3ccccc32)cc1,47% (active)
3,Cc1cccc(N2CCN(C(=O)c3nn(C)c4c3CS(=O)(=O)c3ccccc3-4)CC2)c1C,67% (inactive)
4,O=S(=O)(NCCc1nnc2ccc(SCc3ccc(Cl)cc3Cl)nn12)c1ccccc1,37% (active)
5,Clc1ccccc1Cn1cccc1C1=NC(Cc2ccccc2)CO1 (configuration not stated),40% (active)
6,Cc1ccc(C)c(NC(=O)Cn2cnc3nc4c(cc3c2=O)CCCC4)c1,89% (inactive)
7,COc1ccc(OC)c(NS(=O)(=O)c2ccc3[nH]c4c(c3c2)CCCCC4)c1,77% (inactive)
8,CCOc1ccc(-c2ncccc2O)cc1,105% (inactive)
9,CCOc1ccccc1NC(=O)C1CCN(S(=O)(=O)c2ccc3[nH]c(=O)ccc3c2)CC1,63% (inactive)
10,Cc1c(CC(=O)NCCc2ccccc2F)c(=O)oc2cc(O)c(Cl)cc12,59% (inactive)
11,COc1ccccc1-c1nc2c(c(SCc3cc(C)ccc3C)n1)Cc1c(CO)cnc(C)c1O2,41% (active)
12,COc1ccc(C(=O)Nc2ccc(NC(=O)c3ccco3)cc2)cc1OC,71% (inactive)
13,COc1ccccc1Nc1c2c(nc3ccc(NC(=O)/C=C/c4cccc(OC)c4OC)cc13)CCCC2,74% (inactive)
14,COc1ccc(OC)c(CCNc2nc3ccccc3c3nc(-c4cccnc4)nn23)c1,112% (inactive)
15,COc1ccc(-n2c(=O)c3c4c(sc3n(CC(=O)N3CCCCC3C)c2=O)CCC4)c(OC)c1 (configuration not stated),87% (inactive)
16,CC(C)C1C(=O)Nc2ccc(S(=O)(=O)NCCc3ccc(Cl)cc3)cc21 (configuration not stated),77% (inactive)
17,Cc1ccccc1C(=O)Nc1ccc(S(=O)(=O)N2CCC(c3nc4ccccc4s3)CC2)cc1,40% (active)
18,CCOC(=O)c1cnc2c(ccc3ccccc32)c1Nc1ccc(N(C)C)cc1,0% (active)
19,COc1ccc(-c2nc3sc(CCNC(=O)c4ccc(Br)o4)c(C)n3n2)cc1,92% (inactive)

row,Compound,survival
1,COc1cc(-c2nc3cnccn3c2Nc2ccc(C(C)C)cc2)ccc1O,66% (inactive)
2,CCOC(=O)c1c(CC(C)C)csc1NC(C)=O,71% (inactive)
3,CCOC(=O)CNC(=O)N1[C@H](c2cccs2)[C@@H](C)C(=O)[C@@H](C)[C@@H]1c1cccs1,55% (active)
4,CCc1cccc(CC)c1NC(=O)Cn1nnc2sc(-c3ccccc3)cc2c1=O,49% (inactive)
5,Cc1cc(=O)n(CC(=O)N2CCCc3ccccc32)c2c1c(C)nn2-c1cccc(F)c1,85% (inactive)
6,Cc1oc2c(c(C)cc3oc(=O)c(CC(=O)NCc4ccc(F)cc4)c(C)c32)c1C,89% (inactive)
7,Cc1ccc(OCCn2cc(C(=O)c3cccs3)c3ccccc32)cc1,69% (inactive)
8,CCCOC(=O)c1c(-c2ccccc2)c(-c2ccccc2)nn(C)c1=O,60% (inactive)
9,Cc1ccc(N2CCN(S(=O)(=O)c3cc(Br)cc4c3N(C(=O)C3CC3)CC4)CC2C)cc1 (configuration not stated),70% (inactive)
10,O=S1(=O)c2cccc3cccc(c23)N1Cc1ccccc1F,81% (inactive)
11,Cc1nc(N2CCN(C(=O)c3ccco3)CC2)c2c3c(sc2n1)CC(C(C)(C)C)CC3 (configuration not stated),77% (inactive)
12,CCS(=O)(=O)Nc1cc(-c2cn3ccc(C)cc3n2)ccc1C,60% (inactive)
13,Cc1ccc(C)c(Cn2c(=O)n(CC3CCC(C(=O)N4CCOCC4)CC3)c(=O)c3sccc32)c1 (configuration not stated),80% (inactive)
14,CS(=O)(=O)N(CC(=O)NCc1ccncc1)c1ccccc1,85% (inactive)
15,O=C(NC1CCCC1)C(c1ccccc1)N(CC1CCCO1)C(=O)Cn1nnc2ccccc21 (configuration not stated),89% (inactive)
16,CCCn1c(=O)n(-c2ccccc2Cl)c(=O)c2sc3ccccc3c21,95% (inactive)
17,O=C(Nc1ccc2nc(SCC(=O)N3CCOCC3)sc2c1)c1cccc(Br)c1,29% (active)
18,Cc1[nH]c2ccc(-c3nnc(SCC(=O)N4c5ccccc5CCc5ccccc54)o3)cc2c1C,89% (inactive)
19,CCOc1ccc(NC(=O)Cn2c(=O)oc3cc(S(=O)(=O)N4CCCCCC4)ccc32)cc1,75% (inactive)
